Rows were chosen to be rich in hits. Some 2.3% of all compounds tested hit in one or more screens of this group.
ROS inducer – inducers of reactive oxygen species in cancer cells; ROS induction (% of piperlongumine), % at 10 µM; 46,000 tested, 2% active; U2OS ROS induction, H2DCF-DA fluorescence; in the data active means ROS induction above about 79%, passing the limit was not always enough;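 further: 0% = DMSO vehicle median and 100% = reference compound median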
YB-1 expr inh – YB-1 expression inhibition; delta delta Cp (YB-1 minus CDIP) (test concentration not listed); 30,000 tested, 0.37% active; U2OS, qRT-PCR YB-1 vs CDIP delta delta Cp, 16 h; hits give high values; zero = DMSO, each unit about twofold;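 active means delta delta Cp rounded down to an integer at or above 3, about 3 SD of DMSO wells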;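 further: higher means less YB-1 transcript or more CDIP transcript relative to DMSO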
* hit, by the source's call; . = no result given.

SMILES | ROS inducer | YB-1 expr inh
CC1CCCCC1NC(=O)c1cc(-c2cccs2)nc2ccccc12 (stereo not drawn) | 5.3 | .
COc1ccc(-c2nc(SCC(=O)CSc3n[nH]c(-c4ccc(OC)cc4)n3)n[nH]2)cc1 | 1.9 | .
O=C(O)CCS(=O)(=O)c1nc(-c2ccccc2)cc(C(F)(F)F)n1 | 0.7 | .
COC(CNC(=O)c1cc(=O)[nH]c2ccc(Br)cc12)OC | -12.9 | .
CC/C=C\C=C1\C(=O)C=CC1CCCCCCCC(=O)O (stereo not drawn) | 87.3* | 0.0288
CCCn1c2ccccc2c2nnc(SCC(=O)N3c4ccccc4Sc4ccccc43)nc21 | 0.1 | .
CCOC(=O)c1cnc2c(C)cc(C)cc2c1Nc1ccc(S(=O)(=O)Nc2ncccn2)cc1 | 16.6 | .
Cc1cc(C)n(CCc2nc3c4ccccc4nc(=S)n3[nH]2)n1 | 17.8 | .
COc1ccc(NC(=O)N(C)C[C@H]2Oc3ccc(NC(=O)c4ccncc4)cc3CC(=O)N([C@@H](C)CO)C[C@@H]2C)cc1 | 0.0 | -0.122
Cc1ccc(OC(=O)c2cc(S(=O)(=O)N3CCCC3)ccc2C)cc1C | 4.3 | .
CC(C)CN(CC(C)C)C(=O)NCc1noc2ccccc12 | -0.1 | .
Clc1ccc(CSCc2ccc(-c3csnn3)cc2)cc1 | -3.3 | .
CCOC(=O)C1=C(SCc2ccccc2)NC(=O)C(C#N)C12CCCCC2 (stereo not drawn) | 8.4 | .
CCCC(=O)N1CCN(c2nc(Cc3ccccc3)c3c(c2C#N)CC(C)(C)OC3)CC1 | 53.7 | .
Cc1ccc(OCCN2CCN(c3cc(C)c(C#N)c4nc5ccccc5n34)CC2)cc1 | 100.2* | .
C[C@@H]1CN([C@H](C)CO)C(=O)Cc2cc(NS(=O)(=O)c3cn(C)cn3)ccc2O[C@H]1CN(C)Cc1ccc(Oc2ccccc2)cc1 | 24.2 | -0.195
COc1cccc(CN(C(=S)NCc2ccccc2)c2ccc(F)c(Cl)c2)c1O | -8.1 | .
COc1ccc2c(c1)c(=O)oc1cc(O)ccc12 | 4.4 | .
Cc1ccc(S(=O)(=O)NC2c3ccccc3Oc3ccccc32)cc1 | 0.7 | .
COc1ccc(C#Cc2ccc3c(c2)[C@]2(C(=O)N3)[C@H](c3ccccc3OCCO)N3[C@H](c4ccccc4)[C@H](c4ccccc4)OC(=O)[C@H]3[C@@H]2C(=O)N2CCN(c3ncccn3)CC2)cc1 | 18.5 | -0.0134
CC(C)NC(=O)N(C)C[C@H]1Oc2c(NC(=O)Nc3ccc(F)cc3)cccc2C(=O)N([C@@H](C)CO)C[C@H]1C | -13.5 | 4.28*
CCOC(=O)c1cnc2ccccc2c1NCCc1ccccc1 | 112.5* | .
COc1ccc(-c2nsc(SCC(N)=O)n2)cc1 | -2.9 | .
C[C@@H]1CN([C@@H](C)CO)C(=O)Cc2cc(NS(=O)(=O)c3cn(C)cn3)ccc2O[C@@H]1CN(C)S(C)(=O)=O | 108.9* | -0.787
COc1cc(C(=O)OCC2(O)COC(OCC3OC(Oc4c(OC)cc(CO)cc4OC)C(O)C(O)C3O)C2O)cc(OC)c1O (stereo not drawn) | -5.4 | 7.15*
SMILES | ROS inducer | YB-1 expr inh
COC(=O)c1cc(O)cc(OC)c1C(=O)c1c(O)cc(C)cc1O | 93.8* | -0.401
C[C@@H]1CN([C@H](C)CO)C(=O)c2cccc(NC(=O)CCCCCC(=O)Nc3ccccc3N)c2O[C@H]1CN(C)Cc1ccc2c(c1)OCO2 | 106.1* | -0.23
C=CCn1cc(C=C2C(=O)OC3(CCCC3)OC2=O)c2ccccc21 | 45.0 | .
CCN(CC)C(=S)Sc1ncnc2sc3c(c12)CCCC3 | 91.9* | -0.089
COc1ccc(OC)c2c1CC(C)(C)n1c(-c3ccc(Cl)cc3)nnc1-2 | -4.5 | .
Cc1[nH]n(-c2ccccc2)c(=O)c1/C=C1\C=NN=C1c1ccccc1 | 105.9* | -0.488
c1ccc(-c2cnc3nonc3n2)cc1 | 63.1 | 0.134
COc1ccc(C#Cc2ccc3c(c2)[C@]2(C(=O)N3)[C@H](c3ccccc3OCCO)N3[C@H](c4ccccc4)[C@H](c4ccccc4)OC(=O)[C@H]3[C@@H]2C(=O)N2CCc3cc(OC)c(OC)cc3C2)cc1 | 63.7 | -0.178
COC(CNc1ncnc2c1c(-c1ccccc1)cn2-c1ccc(C)cc1)OC | 55.6 | .
Cc1noc(C)c1NC(=O)Nc1cccc2c1O[C@H](CN(C)S(C)(=O)=O)[C@@H](C)CN([C@H](C)CO)C2=O | -6.5 | 0.0798
COc1ccc([Si](C)(C)[C@H]2[C@H](CCO)O[C@@]3(C(=O)N(Cc4ccc(NC(C)=O)cc4)c4ccccc43)[C@@H]2C)cc1 | 36.0 | 0.0918
C[C@@H]1CN([C@H](C)CO)C(=O)Cc2cc(NC(=O)Cc3cn(C)c4ccccc34)ccc2O[C@H]1CN(C)Cc1ccccc1 | 2.6 | -0.342
O=C(CN1C(=O)CCc2ccccc21)NCc1ccccc1 | -10.3 | .
Cc1ccc2c(c1)c1nnc(SCCN3CCOCC3)nc1n2C | 3.6 | .
C[C@H]1CN([C@@H](C)CO)C(=O)c2cc(NC(=O)C3CC3)ccc2O[C@H]1CN(C)CC1CC1 | -24.7 | 13.1*
CC(=O)Nc1ccccc1NC(=O)COc1ccc([N+](=O)[O-])cc1 | -10.4 | .
C[C@@H]1CN([C@@H](C)CO)C(=O)c2cc(NS(=O)(=O)c3ccccc3)ccc2O[C@H]1CN(C)Cc1ccc(C(F)(F)F)cc1 | 81.9* | 0.0501
C[C@H](CO)N1C[C@H](C)[C@H](CN(C)Cc2ccc(Cl)c(Cl)c2)Oc2c(NC(=O)CCCCCC(=O)Nc3ccccc3N)cccc2C1=O | 121.4* | -0.0691
c1ccc2sc(NC3=NCN(C4CCCCCC4)CN3)nc2c1 | 100.4* | 0.359
C[C@@H]1CN([C@H](C)CO)C(=O)Cc2cc(NC(=O)C3CC3)ccc2O[C@@H]1CN(C)S(=O)(=O)c1ccc(Cl)cc1 | 4.9 | -0.405
COc1ccc(NC(=O)N(C)C[C@@H]2Oc3ccc(NC(=O)NC(C)C)cc3CC(=O)N([C@H](C)CO)C[C@H]2C)cc1 | 110.2* | -0.0706
COc1ccc(OC)c(S(=O)(=O)N2CCCC2)c1 | 11.1 | .
CCn1c(-c2ccccc2Cl)nc2ccccc21 | -14.4 | .
O=C(O)c1cnn2c(C(F)(F)F)cc(-c3ccco3)nc12 | -12.9 | .
COC(=O)C1=CN(C(CC(C)C)C(=O)OC)C=C(C(=O)OC)C1c1ccc(Br)cc1 (stereo not drawn) | 95.0* | -0.565
SMILES | ROS inducer | YB-1 expr inh
CC(C)NC(=O)N(C)C[C@H]1Oc2c(NS(=O)(=O)c3cn(C)cn3)cccc2C(=O)N([C@H](C)CO)C[C@H]1C | -3.5 | 11.8*
COc1ccc(S(=O)(=O)Nc2cccc3c2O[C@@H](CN(C)Cc2ccc(Oc4ccccc4)cc2)[C@H](C)CN([C@@H](C)CO)C3=O)cc1 | 34.5 | -0.00558
CCCn1c2ccc(C)cc2c2nnc(SCCN3CCOCC3)nc21 | 141.5* | 0.322
COc1ccc(C2OCC3C(c4cc(OC)c5c(c4)OCO5)OCC23)cc1OC (stereo not drawn) | 4.5 | 5.01*
Cc1ccc(NC(=O)Nc2nnc(N3C(C)CCCC3C)s2)cc1C (stereo not drawn) | -12.2 | .
Cc1nc2ccc(NC(=O)C(C)(C)C(=O)Nc3ccc4nc(C)c(C)nc4c3)cc2nc1C | -4.5 | .
COc1ccc(-n2c(C)nnc2SCC(=O)Nc2cccc(C(F)(F)F)c2)cc1 | 1.6 | .
CC(C)NC(=O)N(C)C[C@@H]1Oc2c(NC(=O)c3ccncc3)cccc2C(=O)N([C@@H](C)CO)C[C@H]1C | 100.7* | -0.0772
CCOC(=O)C(C(=O)Nc1cccc(C(F)(F)F)c1)C1CCCCC1 (stereo not drawn) | -2.7 | .
C[C@H]1CN([C@@H](C)CO)C(=O)Cc2cc(NS(=O)(=O)c3cn(C)cn3)ccc2O[C@H]1CN(C)Cc1ccc(Cl)c(Cl)c1 | 0.2 | 0.125
COc1ccc(S(=O)(=O)NCCC(=O)NC2CCCCC2)cc1 | 2.6 | .
